Measurements as given in PubChem BioAssay (NCATS).
Results filed as inconclusive are left out. Values without a mark were called inactive. Calls of active or inactive are those of the source. The call rests on the fitted dose curve; in most records, active means well fitted inhibition curve with a large enough effect; inconclusive means small, poorly fitted or top-dose-only effect; inactive means flat fitted curve, though single readings scatter.

test system: CP191; test: qHTS profiling for inhibitors of Plasmodium falciparum proliferation (AID 504749); further: nearly all actives have a fitted effect of over 60% in size;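 on activity, negative = inhibition: 0% = DMSO vehicle and full inhibition = artemisinin control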; conditions: P. falciparum in erythrocytes, SYBR Green DNA, 72 h; series mostly up to 28.7 µM; activity, negative = inhibition: at the top concentration
Summary of the method: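 SYBR Green fluorescence of parasite DNA, read after lysis and overnight dark incubation, measured growth over 72 h in erythrocyte culture at 0.3% parasitemia and 2.5% hematocrit. Data normalised to DMSO and 0.29 uM artemisinin, with plate-drift correction.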
Potency means the concentration at half of the fitted maximal effect.

| SMILES | activity, negative = inhibition [%] | Potency |
| --- | --- | --- |
| CO/N=C(/C(=O)N[C@@H]1C(=O)N2C(C(=O)O)=CCS[C@H]12)c1csc(N)n1 | 6.14 | – |
| Cc1cc(CC(C)CC(C)(C)C)n(O)c(=O)c1 (centres undefined) | – | 1120 nM (active) |
| CC1CCC(C(C)C)C(OC(=O)c2ccccc2O)C1 (centres undefined) | 3.54 | – |
| CO[C@@H]1[C@@H](OC2OC(C)C(OC3CC(C)(O)C(OC(=O)CC(C)C)C(C)O3)C(N(C)C)C2O)[C@@H](CC=O)C[C@@H](C)C(=O)/C=C\C2O[C@H]2C[C@@H](C)OC(=O)C[C@H]1OC(C)=O (some centres undefined) | – | 11200 nM (active) |
| CCC(=O)O[C@@H](OP(=O)(CCCCc1ccccc1)CC(=O)N1C[C@H](C2CCCCC2)C[C@H]1C(=O)O)C(C)C (some centres undefined) | -4.61 | – |
| CC(=O)O[C@@]12CO[C@@H]1C[C@H](O)[C@@]1(C)C(=O)[C@H](O)C3=C(C)[C@@H](OC(=O)C(O)[C@@H](NC(=O)OC(C)(C)C)c4ccccc4)C[C@@](O)([C@@H](OC(=O)c4ccccc4)[C@H]21)C3(C)C (some centres undefined) | – | 28.2 nM (active) |
| CC1(C)S[C@@H]2[C@H](NC(=O)COc3ccccc3)C(=O)N2[C@H]1C(=O)O | 7.04 | – |
| CCN1/C(=C/C=C/C=C/c2sc3ccccc3[n+]2CC)Sc2ccccc21 | – | 3550 nM (active) |
| O=NCc1ccc([N+](=O)[O-])o1 | -24.8 | – |
